Screening results (PubChem)
aSyn UTR act: Activators working through SNCA 5'UTR binding (MLPCN); AID 1814; alpha-synuclein 5'UTR reporter, activators screen; activity score, % (tested at 7.5 µM), hits read low; 7.1% of 300,000 active; in the data active = activity score below about -60%
Each line names hits and unclear results; the compound was inactive in the other large screens. These entries were drawn from the full list.

Cc1ccc(-n2nc3ccc(NC(=O)c4cccc([N+](=O)[O-])c4C)cc3n2)cc1	aSyn UTR act -66
C(=N\Nc1nccc(-c2cccnc2)n1)/c1ccccc1	aSyn UTR act -108
N/C(=N\OC(=O)c1ccccc1Cl)c1cccnc1	aSyn UTR act -168
COC(=O)c1ccc(C(=O)NC(=S)Nc2nc3c(s2)CCCC3)cc1	aSyn UTR act -66
CC(=O)c1cccc(NC(=O)Nc2ccc3c(c2)CCC3)c1	aSyn UTR act -91
O=c1[nH]c(N/N=C\c2ccc(F)cc2)nc2ccccc12	aSyn UTR act -150
CNC(=O)NC(=O)C(C)OC(=O)c1c2c(nc3ccccc13)/C(=C/c1cccs1)CC2 (stereo not given)	aSyn UTR act -143
CC(C)CN=CC1=C(O)c2ccccc2C1=O	aSyn UTR act -82.6
O=C(N/N=C/c1cc(Br)cc(Cl)c1O)c1ccc2c(c1)OCO2	none
Cc1nn(-c2ccccc2)c(Cl)c1/C=C/C(=O)c1ccccc1	aSyn UTR act -106.6
CC(=O)Nc1ccc(S(=O)(=O)N2c3ccccc3C(C)=CC2(C)C)cc1	none
Cc1c(C(=O)Nc2cccc(F)c2)cnn1-c1ccccc1	aSyn UTR act -212
Cc1ccc(C(=O)CSc2nsc(C)c2C#N)cc1	aSyn UTR act -149.0
COc1ccc(Cl)cc1NC(=O)c1cnc2sccn2c1=O	aSyn UTR act -106.2
CCCOc1ccc(OCCSc2nnc(N)s2)cc1	aSyn UTR act -89
O=C(CSc1nnc2ccccn12)Nc1ccc2c(c1)OCCO2	aSyn UTR act -121.8
O=[N+]([O-])c1cccc(-c2nnc(SCc3cccnc3)o2)c1	aSyn UTR act -62
COc1cc(/C=N/NC(=O)CN2CCOCC2)ccc1OCc1ccccc1	aSyn UTR act -96.6
COC(=O)c1ccc(/C=C/c2nc3ccccc3c(=O)[nH]2)cc1	aSyn UTR act -136
Clc1ccc(-c2nnc(-c3cccnc3)o2)cc1	aSyn UTR act -138.5
CCOc1c(OC(C)=O)ccc(/C=C/c2ccc3cccc(OC(C)=O)c3n2)c1[N+](=O)[O-]	aSyn UTR act -378
Cc1cc(O)c(C(=O)Nc2cccc(Cl)c2)c(=O)n1C	aSyn UTR act -103.8
COc1ccc2sc(NC(C)=O)nc2c1	aSyn UTR act -119.4
C/C(=N\Nc1ccc(F)cc1F)c1cccs1	aSyn UTR act -88
Cc1ccccc1Cn1cc(NC(=O)c2nc3ncccn3n2)cn1	aSyn UTR act -95
COc1ccc(CCNC(=O)c2cc(-c3ccco3)on2)cc1OC	aSyn UTR act -77
COc1ccc(NC(=O)c2cc(C)no2)cc1	aSyn UTR act -65.1
O=C(N=Nc1c(O)[nH]c2ccc(Br)cc12)c1cc(-c2cccs2)nc2ccccc12	none
COc1ccc2c(c1OC)C(=O)N(c1ccccn1)C2	aSyn UTR act -122
O=c1oc2ccccc2cc1-c1nc(-c2cccs2)cs1	aSyn UTR act -133
CC(=O)c1sc(-c2ccc(F)cc2F)nc1C	aSyn UTR act -75
COc1cccc(C(=O)NCCC2=CCCCC2)c1OC	aSyn UTR act -117
O=C(O)c1ccc(N/N=C/c2ccnc3ccccc23)cc1	aSyn UTR act -119.4
Cc1cccc(NC(=O)Nc2ccc3c(c2)N(C)C(=O)CS3)n1	aSyn UTR act -83.2
CCC(C)N1C(=O)S/C(=C/c2ccc3c(c2)n(C)c(=O)n3C)C1=O (stereo not given)	aSyn UTR act -69
O=C(Nc1nccs1)c1ccc(COc2ccccc2)o1	aSyn UTR act -113
CN(C)CCCN(C(=O)c1cccs1)c1nc2cc3c(cc2s1)OCO3	aSyn UTR act -158
O=C(CCS(=O)(=O)c1ccccc1)N1CCN(c2ccccc2)CC1	aSyn UTR act -78
COc1cccc2c1OC1(C)CC2NC(=O)N1c1cccc(C(=O)Nc2ccc3c(c2)OCCO3)c1 (stereo not given)	aSyn UTR act -67
COc1ccc(-n2nc(C(=O)NCC(=O)N3CCN(c4ccccc4)CC3)c3ccccc3c2=O)c(OC)c1	aSyn UTR act -78
COc1ccc(-c2noc(C3CCCN(C(=O)Nc4ccccc4F)C3)n2)cc1 (stereo not given)	aSyn UTR act -114.4
c1ccc2[nH]c(NN=C3CCCCCC3)nc2c1	aSyn UTR act -114
OC1CCC(NC(=S)Nc2ccc(SC(F)F)cc2)CC1 (stereo not given)	aSyn UTR act -126
c1ccc(-c2nnc(-c3ccco3)o2)cc1	aSyn UTR act -137.4
CC1CCCN(C(=O)COC(=O)c2n[nH]c3ccccc23)C1 (stereo not given)	aSyn UTR act -140
Cc1ccccc1C(=O)N/N=C/c1ccccn1	aSyn UTR act -80
CCOc1ccc2oc(C(=O)Nc3ccc(N4CCOCC4)cc3)c(C)c2c1	aSyn UTR act -68.5
Cc1onc(-c2ccccc2)c1C(=O)OCCOc1cccc(Cl)c1	aSyn UTR act -69.8
CCCCSc1nnc2c(n1)[nH]c1ccccc12	aSyn UTR act -134.7
CCC(=O)NCCc1nc2cc(NC(=O)c3ccco3)ccc2n1C	aSyn UTR act -72.7
COC(=O)c1ccc(COc2ccccc2/C=C(\C#N)C(=O)Nc2ccc(C)cc2)cc1	aSyn UTR act -154
CC(=O)c1c(C)[nH]c(C(=O)Nc2ccc3c(c2)OCCO3)c1C	aSyn UTR act -144
O=C(Nc1ccc2ncccc2c1)c1cccc(Br)c1	aSyn UTR act -375
CC(=O)Nc1ccc(/C=C/c2ccc3c([N+](=O)[O-])cccc3n2)cc1	aSyn UTR act -163.7
Cc1ccc(Cn2nnnc2CN2CCC(c3nc4ccc(Cl)cc4[nH]3)CC2)cc1	none
O=C(O)c1ccc(COc2ccc3ccccc3c2)o1	aSyn UTR act -157.5
Oc1cccc2ccc(/C=C/c3cccs3)nc12	aSyn UTR act -172
O=C(Nc1ccc(OC(F)F)c(Cl)c1)c1ccccn1	aSyn UTR act -92
COc1cccc(/C=N/NC(=O)c2c(C)nc3ccc(Br)cn23)c1O	none
COc1nc(-c2ccc(C)cc2)ccc1-c1noc(-c2ccco2)n1	aSyn UTR act -70
c1csc(CSc2nnc3sc4ccccc4n23)c1	aSyn UTR act -81.2
COC(=O)c1ccc(COc2ccccc2/C=N/NS(=O)(=O)c2ccc(C)cc2)cc1	aSyn UTR act -69
O=C(/C=C/c1cccs1)Nc1cccc(NC(=O)/C=C/c2cccs2)n1	aSyn UTR act -180.9
O=C(CSc1nnnn1Cc1ccccc1)c1ccccc1	aSyn UTR act -67
CC(C)CNC(=S)NC1CC2CCCC(C1)N2C1CCCCC1 (stereo not given)	aSyn UTR act -107
COc1ccc(/C=N\n2nnc3ccccc32)cc1	none
O=C(/C(C=Nc1cccc(C(F)(F)F)c1)=C(/O)c1ccco1)C(F)(F)F	aSyn UTR act -194
CCC(=O)Nc1cccc(NC(=S)NC(=O)c2ccc(Cl)cc2)c1	aSyn UTR act -151
COc1cc(O)c(C(=O)/C=C/c2ccccc2)c(OC)c1	aSyn UTR act -162.7
CN1CCN(Cc2cc(COCc3ccccc3)c3cccnc3c2O)CC1	none
Cc1cc(NC(=O)c2ccco2)ncc1NC(=O)Cc1ccccc1	aSyn UTR act -119
Nc1nc(Nc2ccccc2)sc1C(=O)c1ccccc1	aSyn UTR act -121
Fc1ccc(-n2nnc(-c3cccnc3Cl)n2)cc1	aSyn UTR act -86
CCc1ccc(NC(=O)Nc2ccc3c(c2)CCC3)cc1	aSyn UTR act -125
COc1ccc(NC(=O)CSc2ccccn2)c([N+](=O)[O-])c1	aSyn UTR act -72.5
CC(=O)c1c(C)[nH]c(C(=O)Nc2ccc(C)c(C)c2)c1C	aSyn UTR act -88
Cn1c(/C=C/c2ccc(Br)cc2)c([N+](=O)[O-])c(=O)n(C)c1=O	aSyn UTR act -199
Brc1ccc(-c2nnc(-c3ccccc3Br)o2)cc1	aSyn UTR act -100.1
